# Compound activity: PubChem, National Center for Advancing Translational Sciences (NCATS)
# NS1 inh: qHTS Assay for Inhibitors of Influenza NS1 Protein Function; Potency, µM (top dose mostly 46.1 µM), for the others: at the top dose activity, positive = more growth; 270,000 compounds, 0.4% hits; calls by dose curve; also: actives are rising curves; nearly all actives have a fitted effect of over 50% in size
#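 Read-out: OD600 growth recovery of NS1-expressing budding yeast. Cells grown overnight at 30C in -URA glucose medium, washed, resuspended and diluted 1:100 in 2% galactose assay medium, pH 6.0. Same strain lacking NS1 served as positive control.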
# Pf growth 96h: Primary qHTS for delayed death inhibitors of the malarial parasite plastid, 96 hour incubation; P. falciparum luciferase reporter growth, 96 h; AID 504834, 2011; 320,000 compounds, 6.9% hits; Potency, µM (highest dose often 28.7 µM), inactives show at the highest dose activity change, negative = inhibition, hits mostly inhibitors; also: % is scaled to controls: 0 for no effect and ±100 for the full control effect
#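 Plates of compound plus infected erythrocytes (2% hematocrit, 0.05% parasitemia final) incubate 96 hours, 37 C, 5% CO2. Detection reagent added; reduced luminescence from the parasites' luciferase reporter flags inhibition.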
# Vaccinia Venus: qHTS for Stage-Specific Inhibitors of Vaccinia Orthopoxvirus: Venus Reporter Primary qHTS; Vaccinia virus Venus reporter expression, fluorescence; Potency, µM (series often up to 36.5 µM), inactives show at the highest dose activity change, negative = inhibition, hits mostly inhibitors; 330,000 compounds, 0.46% hits; calls by dose curve; tested in A549 cells; also: % is scaled to controls: 0 for no effect and ±100 for the full control effect; nearly all actives have a fitted effect of over 30% in size
# Pf growth 48h: Primary qHTS for delayed death inhibitors of the malarial parasite plastid, 48 hour incubation | 310,000 compounds, 5.9% hits | Potency, µM (doses to about 28.7 µM), inactives show at the top dose activity change, negative = inhibition, actives largely listed as inhibitors | P. falciparum luciferase growth in erythrocytes, 48 h; also: % is scaled to controls: 0 for no effect and ±100 for the full control effect
#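 Luciferase-expressing parasites in RBCs, 2% Hct / 0.1% parasitemia final; RPMI 1640 + 0.5% Albumax; 37 C, 5% CO2, one generation; luminescence read-out, lower signal = inhibition.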
# HCV inhibitor: qHTS Assay for Inhibitors of Hepatitis C Virus (HCV); Huh7.5.1 HCVcc-Cre infection, luciferase reporter, 44 h; Potency, µM (highest dose often 41.8 µM), for inactives: at the top dose activity change, negative = inhibition, most hits filed as inhibitors; 340,000 compounds, 3.4% hits; AID 651820, 2012; also: % is scaled to controls: 0 for no effect and ±100 for the full control effect
#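 Seed cells (1,000/well) for 4 h; treat with compound and infect with HCVcc-Cre, moi about 0.5. Incubate 44 h, then detect luciferase activity.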
# VACV mCherry inh: qHTS for Stage-Specific Inhibitors of Vaccinia Orthopoxvirus: mCherry Reporter Primary qHTS | 310,000 compounds, 0.63% hits | Potency, µM (doses to about 36.5 µM), for the others: at the top dose activity change, negative = inhibition, most hits filed as inhibitors | Vaccinia virus mCherry reporter infection, fluorescence | AID 720579, 2013; calls by dose curve; tested in A549 cells; also: % is scaled to controls: 0 for no effect and ±100 for the full control effect; nearly all actives have a fitted effect of over 35% in size
# The depositor's hits bear a star; i = inactive; ? = inconclusive; . = no result given; [ ] = dose if it differs, or a comment. Hits are enriched below; roughly 11% of the tested compounds scored in any of these assays. Unless noted, calls follow the shape of the dose curve; as a rule, active = well fitted inhibition curve with a large enough effect; inconclusive = small, poorly fitted or top-dose-only effect, or another doubt; inactive = no such curve, though single readings can be large or run the other way. Potency is read from the fitted curve at half-maximal effect.
SMILES,NS1 inh,Pf growth 96h,Vaccinia Venus,Pf growth 48h,HCV inhibitor,VACV mCherry inh
COc1cccc(N2C(=NC(=O)CCc3ccccc3)SC3CS(=O)(=O)CC32)c1 (configuration not stated),6%,?,.,9%,16%,.
COc1ccc(O)c(-c2nc(N)nc(N)n2)c1,.,?,?,-1%,-6%,?
COc1ccc(-c2nc(-c3ccccc3)c(-c3ccc(O)cc3)[nH]2)cc1,.,.,-22%,.,.,?
COc1ccc(OC)c(S(=O)(=O)N2CCN(CC(O)CN3CCOCC3)CC2)c1 (configuration not stated),.,-24%,.,-13%,-15%,.
Cc1ccc2sc3ccc(NC(=O)c4ccccc4Cl)cc3c(=O)c2c1,-8%,?,.,?,8.9µM*,.
CCc1nc(SCC(=O)NC2CC2)c2c(C)c(C)sc2n1,-9%,4.7µM*,1%,-5%,-25%,79%
Cc1sc2ncnc(N3CCCCC3)c2c1C,-46%,.,.,0%,?,.
COc1ccc(OC)c(Nc2ccc(Nc3cc(OC)ccc3OC)nn2)c1,17%,9.3µM*,-26%,?,?,-29%
CCC(C)[C@H](NC(=O)C1(c2ccccc2)CCN(C(=O)OC(C)(C)C)CC1)C(=O)N[C@@H](C(=O)O)c1ccccc1 (some centres not stated),?,13µM*,11%,13µM*,23%,4%
Cc1cc(C)c(OCC(=O)Nc2ccccc2N2CCOCC2)c(C)c1,-19%,-6%,.,12µM*,?,.
CC(C)Oc1ccc(S(=O)(=O)N2CCOCC2)cc1NC(=O)C1COc2ccccc2O1 (configuration not stated),.,12µM*,.,12µM*,?,.
COc1cc(NC(=O)CSc2nc3cc(C)ccc3cc2C)c(C(=O)O)cc1OC,15%,9.3µM*,-7%,14%,9%,-11%
Cc1cccc(NC(=O)CNC(=O)[C@H]2O[C@@H](n3ccc(N)nc3=O)[C@H](O)[C@@H]2O)c1C,.,.,5%,.,.,8%
COc1ccc(-c2cc(C(=O)OCC(=O)c3c(N)n(C)c(=O)n(C)c3=O)c3ccccc3n2)cc1,.,40%,-4%,21%,?,i
CC(=O)Nc1scc(-c2ccccc2)[n+]1-c1ccc(C)cc1,.,50%,-8%,6%,?,-4%
CSc1nc2sc3c(c2c(=O)n1C)CCCC3,-12%,36%,-16%,.,11µM*,-13%
CCN(C(=O)C1CCN(c2nc(-c3ccc(OC)cc3)no2)CC1)c1ccccc1,-78%,?,?,?,10µM*,-21%
COc1ccc2cc(C(=O)C3CCCN(Cc4ccccn4)C3)ccc2c1 (configuration not stated),1%,-21%,-15%,9.3µM*,-20%,-16%
CCCCCCn1c(SCC(=O)c2c(N)n(C)c(=O)n(C)c2=O)nc2ccccc21,4%,0.93µM*,-11%,.,?,.
COc1cc2c(Nc3ccc(Br)cc3F)ncnc2cc1OCC1CCN(C)CC1,.,1.5µM*,.,0.67µM*,.,.
COc1ccc(CCN2C(=S)N(C)C(=O)C2CC(=O)Nc2ccc(F)cc2)cc1 (configuration not stated),3%,13µM*,-13%,?,-18%,-20%
CCOc1ccc(S(=O)(=O)N2CCCCC2)cc1NC(=O)C1COc2ccccc2O1 (configuration not stated),.,?,-21%,6.6µM*,10µM*,-12%
COc1ccc2sc(-c3ccc(SC)cc3)c(C#CCO)c2c1,.,.,?,.,2.8µM*,?
CC1=C(C)C(=O)N(c2ccccn2)C1=O,-4%,13%,-21%,41%,13%,.
CC[C@]12c3[nH]c4ccc(Cl)cc4c3CCN1C(=O)[C@@H](CC(=O)NCC13CC4CC(CC(C4)C1)C3)C[C@@H]2C(=O)N1CCN(C(=O)c2ccco2)CC1,.,.,14µM*,.,?,11µM*
SMILES,NS1 inh,Pf growth 96h,Vaccinia Venus,Pf growth 48h,HCV inhibitor,VACV mCherry inh
CCC(C(=O)NC(C)(C)C)N(C(=O)Cn1nnc(-c2ccccc2F)n1)c1cnc2ccccc2c1 (configuration not stated),.,7%,-3%,?,12%,-20%
COc1ccc2c(c1)/C(=C/c1cnc[nH]1)C(=O)N2,-103%,5.2µM*,7.1µM*,?,?,3.5µM*
COc1ccc(Cl)cc1S(=O)(=O)NCCCn1ccnc1,18%,i,-8%,33%,15%,-8%
CCCc1nc(SCC(=O)N2CCC(C)CC2)c2c(=O)n(C)c(=O)n(C)c2n1,-2%,?,-10%,?,?,i
Cc1ccc(S(=O)(=O)Nc2nc(C)cc(NN)n2)cc1,6%,18%,3%,150%,-13%,-8%
O=Cc1cn(CC(=O)Nc2ccccc2)c2ccccc12,3%,?,.,7%,10%,.
COCCNC(=O)c1cnn2c(C(F)F)cc(-c3ccccc3)nc12,-1%,55%,-6%,8%,7%,i
Cc1ccccc1N=C(NOCc1ccccc1)c1nonc1N,-39%,?,-20%,?,-26%,-21%
O=[N+]([O-])c1cc(Cl)cc2c1nc(NCCO)c1ccccc12,-10%,40%,?,-12%,2µM*,0.89µM*
COCCN1Cc2cccc(C(=O)N3CCN(c4cc(C)ccc4C)CC3)c2C1=O,3%,-3%,-9%,.,9%,i
COc1cc2c(c3oc(=O)cc(CC(=O)O)c13)CCC(C)(C)O2,-9%,5.2µM*,.,?,10µM*,.
CC(=O)N1CCOc2ccc(S(=O)(=O)NCCc3cccc(C)c3)cc21,-14%,10µM*,5%[7.34 µM],21%,-11%,-5%[7.34 µM]
COc1ccc(/C=N/N(C)C2=NS(=O)(=O)c3ccccc32)cc1,-2%,12µM*,-2%,.,-18%,i
O=C(NCCO)/C(=C\c1ccc2c(c1)OCO2)NC(=O)c1ccc(Br)cc1,0%,?,-7%,13%,7%,-1%
COc1ccc(NC(=O)C2CCN(S(C)(=O)=O)CC2)cc1OC,-1%,15%,.,-1%,13%,.
Cc1ccc(S(=O)(=O)NC(=O)Nc2ncc3c(n2)CC(c2ccco2)CC3=O)cc1 (configuration not stated),0%,-23%,.,11%,5%,.
COc1cccc(CN2CCCCC2c2cccnc2)c1 (configuration not stated),-12%,10%,-14%,?,-5%,-14%
Cc1nnc(NC(=O)CSc2nc(C(C)C)nc3ccccc23)s1,0%,37%,-16%,2%,?,-20%
COC(=O)C1=C(c2ccc(F)cc2OCc2ccccc2)C[C@@H]2CC[C@H]1N2C(=O)NCCO,.,?,-10%,?,7%,i
COC(=O)c1cc(CNC(=O)c2ccc(S(=O)(=O)N(C)c3ccccc3)cc2)ccc1OC,.,12µM*,-22%,3.7µM*,4µM*,-7%
COc1ccccc1CNC(=O)CSc1nc(-c2ccccc2)cn1N,5%,.,.,0%,-22%,.
